Assay results from PubChem BioAssay AID2590 (National Center for Advancing Translational Sciences (NCATS), 2010).
Values joined by “and” are separate entries in the source; they are usually repeats but may differ in a detail not shown here. Equal values may be shown once. Inconclusive results are not listed. Active and inactive are the calls of the source. Calls follow the shape of the dose curve; as a rule, active = well fitted curve in the direction sought with a large enough effect; inconclusive = small, poorly fitted or top-dose-only effect, or another doubt; inactive = no such curve, though single readings can be large or run the other way.

biological target: Lysosomal acid glucosylceramidase (Homo sapiens) (UniProt P04062); assay: qHTS Assay for Inhibitors and Activators of N370S glucocerebrosidase as a Potential Chaperone Treatment of Gaucher Disease: Primary Screen Confirmation; conditions: N370S glucocerebrosidase enzyme activity, fluorogenic substrate; series mostly up to 54 µM;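 as to Potency: enzyme source is Gaucher patient spleen homogenate not purified recombinant protein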
Procedure, shortened: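 Patient-spleen homogenate carrying N370S GC (27 ug) in pH 5.0 citrate buffer with 0.01% Tween-20, 1 mM 4-methylumbelliferyl-beta-glucoside, 40 min at 37C; fluorescence 365/440 nm after NaOH/glycine stop; AC50 from Hill fits.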
Potency is read from the fitted curve at half-maximal effect.

Lysosomal acid glucosylceramidase (Homo sapiens), sequence (P04062 whole entry N409S): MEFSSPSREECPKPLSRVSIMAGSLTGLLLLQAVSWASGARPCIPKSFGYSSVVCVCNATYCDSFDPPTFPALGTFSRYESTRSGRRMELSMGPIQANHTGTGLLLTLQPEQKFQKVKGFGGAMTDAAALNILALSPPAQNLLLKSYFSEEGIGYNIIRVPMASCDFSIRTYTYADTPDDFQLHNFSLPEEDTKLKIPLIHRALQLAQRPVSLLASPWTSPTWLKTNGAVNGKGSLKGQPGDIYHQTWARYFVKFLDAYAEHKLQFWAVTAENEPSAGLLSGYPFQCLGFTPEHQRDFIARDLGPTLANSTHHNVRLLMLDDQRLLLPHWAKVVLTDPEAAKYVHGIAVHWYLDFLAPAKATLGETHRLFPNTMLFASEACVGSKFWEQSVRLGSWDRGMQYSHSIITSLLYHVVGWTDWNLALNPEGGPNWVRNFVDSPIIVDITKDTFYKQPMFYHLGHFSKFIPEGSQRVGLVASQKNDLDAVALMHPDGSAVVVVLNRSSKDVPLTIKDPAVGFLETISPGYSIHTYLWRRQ

Potency, inactive:
CC(=O)N1CCN(C(=O)c2cc(-c3ccc(Cl)s3)nc3ccccc23)CC1
CN(CCO)c1nc(-c2cccs2)nc2ccccc12
Cc1ccc(CC(=O)Nc2cccc(C)n2)cc1
Cc1cccc(NC(=O)Nc2cccc(C)n2)n1
CCCCN(Cc1ccc(Cl)c(Cl)c1)c1ccc(Br)cn1
CCN1CCN(c2nc3c(C)cccn3c(=O)c2/C=C(\C#N)C(=O)NCCOC)CC1

Potency, active:
COc1cccc(S(=O)(=O)N2CCN(c3nc(-c4cccs4)nc4ccccc34)CC2)c1 0.819 µM
Cc1ccc(S(=O)(=O)N2CCN(c3ccnc(-c4cccs4)n3)CC2)cc1 9.19 µM
O=[N+]([O-])c1ccc(S(=O)(=O)N2CCN(c3nc(-c4cccs4)nc4ccccc34)CC2)cc1 3.2 µM
Cc1cc2[nH]c(=O)c(=O)[nH]c2cc1S(=O)(=O)N1CCN(c2cccc(C)c2C)CC1 4.11 µM
Cc1cc(C)cc(N(CC(=O)NC2CCCCCC2)S(=O)(=O)c2c(C)[nH]c(=O)[nH]c2=O)c1 1.12 µM
Cc1cc(C)cc(N(CC(=O)Nc2ccc(C)cc2Cl)S(=O)(=O)c2c(C)[nH]c(=O)[nH]c2=O)c1 1.63 µM
S=C(NCCCN(Cc1ccc(Cl)c(Cl)c1)c1ccc(Br)cn1)NCCc1cnc[nH]1 18.3 µM
O=S(=O)(c1ccccc1Br)N1CCN(c2nc(-c3cccs3)nc3ccccc23)CC1 1.3 µM
CCOCCCNc1nc(-c2ccccc2)nc2ccccc12 10.1 µM
c1ccc(CNc2nc(-c3cccs3)nc3ccccc23)cc1 7.13 µM and 5.66 µM
CCOc1ccc(N(CC(=O)NC2CCCCCC2)S(=O)(=O)c2c(C)[nH]c(=O)[nH]c2=O)cc1 7.94 µM
